Sampled rows, rich in hits. Any-hit rate of the full collection: about 27%.
Cav3 T inh = blocks human Cav3.2 T-type calcium channel; AID 449739; B-score at 10 µM; 100,000 compounds, 4% hits; Cav3.2-expressing cells, Fluo-4 calcium fluorescence FDSS; active compounds read low;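 active = single-dose well whose peak fluorescence ratio is a statistical outlier from its plate by either plate-standardised score or position-corrected B-score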
CYP2C19 inh = inhibitors of human CYP2C19. P33261. CYP2C19 Supersomes, luciferin-H EGE luminescence, 30 min. inhibition, % at 5 µM. 96,000 compounds, 21% hits. AID 778;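 active = CYP2C19 inhibition above a set limit at 5 µM in the primary screen, cut at about 50% in these data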
Target sequence (P33261 whole entry, looked up): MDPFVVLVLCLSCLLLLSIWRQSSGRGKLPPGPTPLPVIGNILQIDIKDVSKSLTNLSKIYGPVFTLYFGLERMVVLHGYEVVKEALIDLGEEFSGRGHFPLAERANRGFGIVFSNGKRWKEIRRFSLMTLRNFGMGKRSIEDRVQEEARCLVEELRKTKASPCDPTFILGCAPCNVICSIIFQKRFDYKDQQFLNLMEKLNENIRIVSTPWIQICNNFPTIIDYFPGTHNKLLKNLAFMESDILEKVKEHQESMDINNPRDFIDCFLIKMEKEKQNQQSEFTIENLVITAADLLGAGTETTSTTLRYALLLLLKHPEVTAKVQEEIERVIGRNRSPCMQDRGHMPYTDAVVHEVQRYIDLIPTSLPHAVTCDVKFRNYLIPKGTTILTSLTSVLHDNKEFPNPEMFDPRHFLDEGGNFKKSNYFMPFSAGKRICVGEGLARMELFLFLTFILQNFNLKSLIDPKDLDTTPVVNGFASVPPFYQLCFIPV
CYP2C9 inh = blocks human cytochrome P450 2C9. CYP2C9 Supersomes, luciferin-H conversion, luminescence. P11712. 96,000 compounds, 20% hits. inhibition, % at 5 µM;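 active = blocking of liver enzyme CYP2C9 beyond about 50% at 5 µM, limit read from the data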
CYP2C9 activ = CYP2C9 (human) activation; activation factor at 5 µM; P11712; recombinant CYP2C9, luciferin-H conversion, luminescence; active compounds read high; factor 1 = untreated enzyme, 0 = blocked; 96,000 compounds, 1.4% hits;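 active = activation factor of 2 or more for CYP2C9 at a 5 µM dose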
CYP2C19 act = increases human CYP2C19 enzyme activity; activation factor at 5 µM; AID 1025; recombinant CYP2C19, luciferin-H EGE luminescence; active compounds read high; 0 = fully inhibited enzyme, 1 = untreated enzyme; 96,000 tested, under 10 active; P33261;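 active = activation factor of at least 2 at 5 µM in the primary screen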
Each line names hits and unclear results; the compound was inactive in the other large screens.

CC(C)(Oc1ccc(Cl)cc1)C(=O)Nc1ccncc1	CYP2C19 inh 100, CYP2C9 inh 97
Cc1cc(C)c2[nH]c(=O)c(CN(CC3CCCO3)S(=O)(=O)c3ccc4c(c3)OCCO4)cc2c1 (stereo unspecified)	CYP2C19 inh 78, CYP2C9 inh 92
C=CCN1C(=O)CSc2ccc(C(=O)OCC)cc21	none
COc1ccc(CCN2C(=O)c3[nH]nc(-c4ccccc4O)c3C2c2cccc(Cl)c2)cc1 (stereo unspecified)	CYP2C9 inh 62.5
CN(C)S(=O)(=O)Nc1ccc(Oc2ccccc2)cc1	CYP2C19 inh 95, CYP2C9 inh 85
CCOC(=O)C(NC(=O)CC)(Nc1ccccc1OC)C(F)(F)F (stereo unspecified)	none
CCOC(=O)N1CCN(C(=O)c2oc3ccc(S(=O)(=O)N4CCOCC4)cc3c2C)CC1	CYP2C19 inh 55, CYP2C9 inh 75
CC(C)CC(NS(=O)(=O)c1ccc2c(c1)oc(=O)n2C)C(=O)NCc1cccnc1 (stereo unspecified)	CYP2C19 inh 53
COc1ccc(CC(=O)N2CCN(c3ccccn3)CC2)cc1	none (no result: CYP2C19 inh, CYP2C9 inh, CYP2C9 activ, CYP2C19 act)
Cc1nc(C(=O)NC2CCCCC2)sc1C1(C)CC(c2cccnc2)=NO1 (stereo unspecified)	none (no result: CYP2C19 inh, CYP2C9 inh, CYP2C9 activ, CYP2C19 act)
Cc1ccc(C2C(C#N)=C(N)Oc3cc4c(cc32)OCO4)cc1 (stereo unspecified)	Cav3 T inh -4.4, CYP2C19 inh 72, CYP2C9 inh 74
O=C(CC1C(=O)NCCN1C(=O)Nc1ccccc1)Nc1ccc2c(c1)OCCO2 (stereo unspecified)	none
CC1CCCCN1C(=O)CSc1nnc(-c2ccco2)n1CC1CCCO1 (stereo unspecified)	CYP2C19 inh 83
C[C@@H]1CCC[C@H](C)N1NC(=O)c1ccc(Cl)c(S(N)(=O)=O)c1	none (no result: CYP2C19 inh, CYP2C9 inh, CYP2C9 activ, CYP2C19 act)
CCn1c(C)nc2cc(S(=O)(=O)C(F)(F)F)ccc21	none (no result: CYP2C19 inh, CYP2C9 inh, CYP2C9 activ, CYP2C19 act)
CSCC[C@H](NC(=O)OC(C)(C)C)c1nnc(SCc2ccc(F)cc2)o1	CYP2C19 inh 88.1, CYP2C9 inh 78.4
Cc1ccc(C(O)(COC(=O)C(C)C)COC(=O)C(C)C)c(O)c1	none (no result: CYP2C19 inh, CYP2C9 inh, CYP2C9 activ, CYP2C19 act)
Cc1ccc(-c2cc(-c3cccs3)[nH]n2)c(O)c1	none
COc1cccc(-n2cnc3scc(-c4cccs4)c3c2=O)c1	CYP2C9 inh 79 (no result: Cav3 T inh)
COC(=O)c1c(NC(=O)c2c(C)noc2C)sc2c1CCCCCC2	none
Cn1c(N)c(C(=O)COC(=O)C2(c3ccc(F)cc3)CCCC2)c(=O)n(C)c1=O	none
Nc1c(-c2ccccc2)cnn1-c1cccc([N+](=O)[O-])c1	none
C=CCn1c(O)c(C(CC)=NCCN2CCOCC2)c(=O)[nH]c1=O	none
CC1CCN(S(=O)(=O)c2ccc(C(=O)Nc3sccc3C(N)=O)cc2)CC1	CYP2C19 inh 52, CYP2C9 inh 59
CNc1nc2ccccc2n1/N=C/c1cccc(OC)c1OC	none
O=S(=O)(Nc1ccc(N2CCOCC2)nn1)c1ccccc1	none
CCOc1ccc(NC(=O)CCN2CCCCC2)cc1	none
CC(=O)NC(CC(=O)Nc1ccc(S(=O)(=O)N2CCCC2)cc1)c1ccccc1 (stereo unspecified)	CYP2C9 inh 52
O=S(=O)(NCC1CCCO1)c1ccc(S(=O)(=O)N2CCCC2)cc1 (stereo unspecified)	none
CC12CCC(C(=O)N3CCc4ccccc43)(CC1=O)C2(C)C (stereo unspecified)	CYP2C9 inh 58.2 (no result: Cav3 T inh)
Nn1c(SCC(=O)Nc2ccc(F)cc2F)nnc1-c1cccnc1	none
O=C(CN(CC1CCCO1)C(=O)CNS(=O)(=O)c1ccc(Cl)cc1)NCCc1ccccc1 (stereo unspecified)	none
O=C(CN1CCOCC1)NCC12CC3CC(CC(C3)C1)C2	none
CN1CCC(=NNC(=O)C(=O)NC2CCCC2)CC1	none (no result: Cav3 T inh)
CC(OC(=O)CNC(=O)C12CC3CC(CC(C3)C1)C2)C(=O)Nc1ncc(Cl)cc1Cl (stereo unspecified)	CYP2C19 inh 54.0
O=C(NCCCCc1ccccc1)C1CC(c2ccccc2[N+](=O)[O-])=NO1 (stereo unspecified)	CYP2C19 inh 51.4
CCCCc1nnc(SCCSc2nnc(CCCC)n2N)n1N	none
C=CCOc1ccc(CN(C)CC(=O)N(CC(C)C)c2c(N)n(CC(C)C)c(=O)[nH]c2=O)cc1	none
Cc1ccc(CNC(=O)C2CCC(=O)N2CCc2ccccc2)cc1 (stereo unspecified)	none
CC(=O)c1ccc(NC(=O)N[C@@H](CC(C)C)C(=O)O)cc1	none
COc1cc(/C=C2/C(=N)N3C=CSC3=NC2=O)ccc1OCCCOc1cc(C)ccc1C	none
CCN1CCN(C(=O)c2ccc(COc3ccc(Cl)cc3)o2)CC1	none
COc1ccccc1C1N(c2ccc(F)cc2)C(=O)C2CCCN21 (stereo unspecified)	none
Cc1ccnc(NC(=O)CCC2CCCCC2)c1	CYP2C19 inh 86
CCN(CC(=O)NC(C)C)Cc1nc2sc3c(c2c(=O)[nH]1)CCC3	none (no result: Cav3 T inh)
CCc1nc(SCC(=O)NCc2ccco2)c2c(=O)n(C)c(=O)n(C)c2n1	none
CCOC(=O)c1c(C)oc2c1c(C(c1cccnc1)N1CCOCC1)c(O)c1ccccc12 (stereo unspecified)	CYP2C9 inh 64
Cc1ccc(S(=O)(=O)N2CCc3ccccc3C2CN2C(=O)c3ccccc3C2=O)cc1 (stereo unspecified)	CYP2C19 inh 71
Cc1ccc(C(=O)N2CCN(c3ccccc3)CC2)cc1S(=O)(=O)N1CCCC1	CYP2C19 inh 78, CYP2C9 inh 84
CC(C)C(c1nnnn1C1CCCC1)N1CCCc2ccccc21 (stereo unspecified)	Cav3 T inh -3.9 (no result: CYP2C19 inh, CYP2C9 inh, CYP2C9 activ, CYP2C19 act)
COc1cc(Sc2ccc(C)cc2)c(OC)cc1N	CYP2C19 inh 68
Cc1cc(C)c(S(=O)(=O)Nc2ccc(O)cc2)c(C)c1	CYP2C19 inh 71
CCOc1cc(C2CC(=O)N3CN(C4CCCCC4)CSC3=C2C#N)ccc1O (stereo unspecified)	CYP2C19 inh 53, CYP2C9 inh 82
Cc1nc(N(C)Cc2ccccc2)c2nnn(Cc3ccccc3)c2n1	CYP2C19 inh 100, CYP2C9 inh 98
CCc1cccc(NS(=O)(=O)c2ccc3c(c2)oc(=O)n3C)c1	CYP2C19 inh 70 (no result: Cav3 T inh)
CCOCCOC(=O)c1cccc(NC(=O)OCC)c1	CYP2C19 inh 71, CYP2C9 inh 63
